Screens: PubChem BioAssay, National Center for Advancing Translational Sciences (NCATS)
Rows were chosen to be rich in hits. Some 0.95% of all compounds tested hit in one or more screens of this group.
A647 fluor: A647 region autofluorescence | AID 592 | Compound fluorescence, A647 channel (570/671 nm), Tris buffer | max dye-equivalent concentration, M | 59,000 tested, under 10 active
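Each compound's intrinsic fluorescence at 570 nm excitation and 671 nm emission is measured across its concentration series in 100 mM Tris, pH 8.0, after 15 min at room temperature, and reported relative to an A647 curve.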
A488 autofl: compound fluoresces in the A488 spectral region | compound autofluorescence, A488 spectral region, dye equivalency; Compound Type: qHTS ECL - MLSMR | max dye equivalency, M | hit rate 0.1% among 59,000 | AID 591
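Intrinsic compound fluorescence is measured in 100 mM Tris buffer at pH 8.0 following 15 min incubation at room temperature. Intensities at 480 nm excitation/540 nm emission are calibrated to an on-plate A488 concentration series, giving dye-equivalent concentrations.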
Rhodamine fluor: compound fluoresces in the rhodamine spectral region | Rhodamine-region fluorescence, 547/598 nm, Tris buffer; active compounds read high | max dye-equivalent concentration, M | hit rate 0.05% among 59,000; in the data active = max dye-equivalent concentration above about 11 nM; inconclusive = between about 1.1 nM and that limit
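Read-out is relative fluorescence at 547 nm excitation and 598 nm emission, expressed as dye-equivalent concentration using rhodamine standards on every plate. Each compound was profiled across a concentration series after 15 min in 100 mM Tris, pH 8.0.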
Resorufin autofl: compounds fluorescent in resorufin spectral region | Compound fluorescence, resorufin region 547/598 nm, buffer; active compounds read high | max dye-equivalent concentration, M | hit rate 0.04% among 59,000 | AID 588
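Read-out: intrinsic compound fluorescence at ex 547/em 598 nm after 15 min at RT in pH 8.0 Tris (100 mM). Values expressed as resorufin-equivalent concentration from per-plate standard series.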
Fluorescein autfl: compound fluoresces in the fluorescein spectral region. Compound autofluorescence, 480/540 nm, fluorescein-equivalent; active compounds read high. max fluorescein-equivalent concentration, M. hit rate 0.91% among 59,000. AID 593; in the data active = max fluorescein-equivalent concentration above about 10 nM; inconclusive = between about 1.1 nM and that limit
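Fluorescein stocks ranging 3 mM down to 300 nM, plus DMSO blanks, were pinned alongside compounds to build a per-plate standard curve. Buffer: 100 mM Tris, pH 8.0. Incubation 15 min, room temperature; filters 480/540 nm.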
Texas Red fluor: Texas Red region autofluorescence. Compound fluorescence, Texas Red channel, 547/618 nm; active compounds read high. max dye-equivalent concentration, M. hit rate 0.06% among 59,000; in the data active = max dye-equivalent concentration above about 10 nM; inconclusive = between about 1.1 nM and that limit
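Pin-transferred compounds and Texas Red standards go into 100 mM Tris buffer, pH 8.0. After 15 min at room temperature, plates are imaged with 547/618 nm filters. Each value is a dye-equivalent concentration derived from the per-plate dye curve.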
A number is an active result. Unless noted, no rule for the calls is given here.

CN(C)S(=O)(=O)N1CCc2ccccc21 was read as A647 fluor inactive, A488 autofl inactive, Rhodamine fluor inactive, Resorufin autofl inactive, Fluorescein autfl inactive and Texas Red fluor inactive.
Screening Cc1ccccc1-n1c(=O)cc(N2CCC3(CC2)OCCO3)[nH]c1=O returned A647 fluor inactive, A488 autofl inactive, Rhodamine fluor inactive, Resorufin autofl inactive, Fluorescein autfl inactive and Texas Red fluor inactive.
For CCn1cc(C(=O)NCc2ccco2)c(=O)c2cc(S(=O)(=O)N3CCCCCC3)ccc21 the results were A647 fluor inactive, A488 autofl inactive, Rhodamine fluor inactive, Resorufin autofl inactive, Fluorescein autfl inactive and Texas Red fluor inactive.
COc1cccc(-c2cn3nc(C)c(C)nc3n2)c1 was read as A647 fluor inactive, A488 autofl inactive, Rhodamine fluor inactive, Resorufin autofl inactive, Fluorescein autfl inactive and Texas Red fluor inactive.
Screening O=c1c(-c2ccccc2)n[nH]c2ccccc12 returned A647 fluor inactive, A488 autofl inactive, Rhodamine fluor inactive, Resorufin autofl inactive, Fluorescein autfl inactive and Texas Red fluor inactive.
CC(C)C[C@@H](N)C(=O)Nc1ccc2ccccc2c1 was read as A647 fluor inactive, A488 autofl inactive, Rhodamine fluor inactive, Resorufin autofl inactive, Fluorescein autfl inactive and Texas Red fluor inactive.
For Cn1c(=O)c(NCCO)c2c3c(cccc31)C(=O)c1ccccc1-2 the results were A647 fluor inactive, A488 autofl 1.25e-06M, Rhodamine fluor 8.48e-08M, Resorufin autofl 5.24e-08M, Fluorescein autfl 2.51e-05M and Texas Red fluor inconclusive.
`CCn1cc(C(=O)NCc2ccccn2)c(=O)c2cc(S(=O)(=O)N3CCCCC3)ccc21` gave A647 fluor inactive, A488 autofl inactive, Rhodamine fluor inconclusive, Resorufin autofl inconclusive, Fluorescein autfl 1.7e-08M and Texas Red fluor inconclusive.
For CCOC(=O)c1c2c(n3ccccc13)C(=O)c1ccccc1C2=O the results were A647 fluor inactive, A488 autofl inactive, Rhodamine fluor inactive, Resorufin autofl inactive, Fluorescein autfl inconclusive and Texas Red fluor inactive.
Screening CN1C(=O)c2cccc(NCCCN3C(=O)c4ccccc4C3=O)c2C1=O returned A647 fluor inactive, A488 autofl inconclusive, Rhodamine fluor inactive, Resorufin autofl inactive, Fluorescein autfl 6.66e-08M and Texas Red fluor inactive.
For C#C[C@@]1(O)CC[C@H]2[C@H]3CCC4=Cc5oncc5C[C@]4(C)[C@@H]3CC[C@@]21C the results were A647 fluor inactive, A488 autofl inactive, Rhodamine fluor inactive, Resorufin autofl inactive, Fluorescein autfl inactive and Texas Red fluor inactive.
`O=C(O)c1ccccc1NCn1c(=S)sc2ccccc21` gave A647 fluor inactive, A488 autofl inactive, Rhodamine fluor inactive, Resorufin autofl inactive, Fluorescein autfl inactive and Texas Red fluor inactive.
Screening O=S(=O)(Nc1nc2ccccc2nc1N1CCN(c2ccccn2)CC1)c1ccc(Cl)cc1 returned A647 fluor inactive, A488 autofl inactive, Rhodamine fluor inactive, Resorufin autofl inactive, Fluorescein autfl 1.7e-08M and Texas Red fluor inactive.
CC[C@@H]1OC(=O)[C@H](C)[C@H](O[C@@H]2C[C@](C)(OC)[C@H](O)[C@H](C)O2)[C@H](C)[C@H](O[C@@H]2O[C@@H](C)C[C@@H](N(C)C)[C@@H]2O)[C@](C)(O)C[C@H](C)[C@@H]2N[C@H](COCCOC)O[C@H]([C@@H]2C)[C@]1(C)O was read as A647 fluor inactive, A488 autofl inactive, Rhodamine fluor inactive, Resorufin autofl inactive, Fluorescein autfl inconclusive and Texas Red fluor inactive.
CN1Cc2sc(N)c(C#N)c2CC1(C)C was read as A647 fluor inactive, A488 autofl inconclusive, Rhodamine fluor inconclusive, Resorufin autofl inactive, Fluorescein autfl 3.1e-08M and Texas Red fluor inconclusive.
CN1CCc2c(sc(/N=C/c3cccs3)c2C(N)=O)C1 was read as A647 fluor inactive, A488 autofl inactive, Rhodamine fluor inactive, Resorufin autofl inactive, Fluorescein autfl 1.1e-08M and Texas Red fluor inconclusive.
Cn1c(=O)c(-c2ccccc2)nc2cnc(N3CCOCC3)nc21 was read as A647 fluor inactive, A488 autofl inactive, Rhodamine fluor inactive, Resorufin autofl inactive, Fluorescein autfl inactive and Texas Red fluor inactive.
CC1=CC(=C(C#N)c2nc3ccccc3s2)C=C(C)N1Cc1ccco1 was read as A647 fluor inactive, A488 autofl inconclusive, Rhodamine fluor inactive, Resorufin autofl inactive, Fluorescein autfl 1.94e-07M and Texas Red fluor inactive.
